Experimental data reported in PubChem BioAssay AID1530 (NMMLSC, 2009).
Among all 290,000 compounds or so, about 1,000 (0.34%) were called active. This excerpt belongs to a sample that is enriched for actives. A number with no mark means an inactive call. Cut-off read from the data, not from the text of the source: active = percent response above about 24% (passing the limit was not always enough); inactive = the rest.

What follows are molecules tested on MEKK2 (MAP3K2) mutant PB1 domain binding to MEK5, human (assay: MEK5 binding signal on mutant MEKK2 PB1, primary screen, biochemical, multiplex bead flow cytometry, Alexa488-MEK5 (AID 1530)). Settings: at 10 µM, stronger effect = higher value.
In the case of `Clc1ccc2nc(CSc3ccccc3)cn2c1`, the percent response is reported as 2%. Work on `CN1C(=O)/C(=C/c2ccc(C(=O)NC3CCCC3)cc2)Oc2ccccc21` yielded a percent response of 2%. With `CCN1CCN(CCNC(=O)c2ccc(/C=C3/Sc4ccccc4N(Cc4cccc(C)c4)C3=O)cc2)CC1` the percent response was 59% (active). In the case of `COc1cc(NC(=O)CSc2nnc3ccc(-c4ccncc4)nn23)cc(OC)c1`, the percent response is reported as 0%. `CCOc1ccc(Br)cc1CSC(=N)N` gave a percent response of -1%. `O=C(CCCN1C(=O)/C(=C/c2ccco2)SC1=S)Nc1ccccc1` gave a percent response of 0%. With `CC1Sc2ccc(S(=O)(=O)CCC(=O)NCc3ccccc3Cl)cc2NC1=O` (centres undefined) the percent response was 11%. Molecule `CCOC(=O)N1CCN(C(=O)C2CCN(S(=O)(=O)c3cc(Cl)ccc3OCC)CC2)CC1` has a percent response of 5%. `CCOC(=O)N1CCN(Cc2nnc(-c3ccccc3Cl)o2)CC1` was tested, and the percent response was 8%. In the case of `Cc1ccc2nc(-c3ccc(NC(=O)CN(C)S(=O)(=O)c4ccccc4)cc3)sc2c1`, the percent response is reported as -5%. `Cc1ccc(C)c(OCCC(=O)OCC(=O)N2CCN(c3ccccc3)CC2)c1` showed a percent response of -5%. In the case of `Cc1c(CN2CCC(CO)(CCOc3ccccc3)CC2)[nH]c2ccc(Cl)cc12`, the percent response is reported as 69% (active). In the case of `O=C1N[C@@H](Cc2ccccc2)C(=O)N2[C@@H]3N(S(=O)(=O)c4ccc(F)cc4)c4ccccc4[C@]3(Br)C[C@@H]12`, the percent response is reported as 2%. `Cc1ccc(C)c(S(=O)(=O)Nc2cccc(-n3cnnn3)c2)c1` gave a percent response of -1%. `O=S(=O)(Cc1nnnn1-c1ccc(Br)cc1)c1ccc(F)cc1` was tested, and the percent response was 7%. Work on `COCCNC(=O)/C(C#N)=C/c1cccc(OCc2ccccc2)c1` yielded a percent response of 2%. `Cc1c(CCOC(=O)CC23CC4CC(CC(C)(C4)C2)C3)sc[n+]1Cc1ccc([N+](=O)[O-])cc1` was tested, and the percent response was 54% (active). With `COc1cc(CNCc2ccc(OC)c3ccccc23)cc(OC)c1OC` the percent response was 6%. In the case of `c1ccc(Nc2nc(N3CCOCC3)c3ccccc3n2)cc1`, the percent response is reported as 38% (active). `O=C(NCCN1CCOCC1)c1ccc(/C=C2\Sc3ccccc3N(Cc3ccc(F)cc3)C2=O)cc1` was tested, and the percent response was 19%. For `CN(C)CCCNC(=S)N1CCC(c2nc3ccccc3[nH]2)CC1`, the percent response was 4%. `O=C(/C=C/Nc1ccccc1)c1cnc(-c2ccccc2)s1` was tested, and the percent response was 26% (active). In the case of `COc1ccc(CCNC(=O)CSc2nnc3ccc(-c4ccncc4)nn23)cc1`, the percent response is reported as 146% (active). `O=C(Nc1ccc(Cl)cn1)c1ccc2c(c1)OCCO2` showed a percent response of -5%. With `Cn1c(Nc2cccc(Cl)c2)nc2ccccc21` the percent response was 4%. `Cc1cccc(NC(=O)c2cccc(C(F)(F)F)c2)c1` showed a percent response of -2%. `CN1CCN(c2ccc(S(=O)(=O)N3CCCCC3)cc2NC(=O)Cc2ccccc2F)CC1` was tested, and the percent response was 0%. With `Cn1c(=NC(=O)CSCC(=O)N2CCOCC2)sc2ccccc21` the percent response was 25% (active). `Cc1cccc(S(=O)(=O)N2CN(CC3CCCO3)c3nc4ccccc4nc32)c1` (centres undefined) was tested, and the percent response was 1%. For `CCN(CC)CCN(C(=O)c1ccc(S(=O)(=O)N2CCOCC2)cc1)c1nc2cc3c(cc2s1)OCCO3`, the percent response was 11%. With `Cc1ccc([N+](=O)[O-])c(OCCCNCC(C)O)c1` (centres undefined) the percent response was 7%. `COc1ccc(S(=O)(=O)NCCc2cc3ccc(C)c(C)c3[nH]c2=O)cc1` gave a percent response of 1%. In the case of `Cc1nc(-c2ccccc2)sc1C1(C)CC(c2cccnc2)=NO1` (centres undefined), the percent response is reported as -3%. For `O=C(Nc1cccc(-c2cccc(Cl)c2)c1)C1CCN(C2CCC2)CC1`, the percent response was 14%. `CCCn1c(=N)n(CC(=O)c2ccc(Cl)c(Cl)c2)c2ccccc21` was tested, and the percent response was 29% (active). Work on `Nc1nc(-c2sc3nc4c(cc3c2N)CCCC4)nc(N2CCOCC2)n1` yielded a percent response of -8%. For `O=C(NC1CCCC1)C1CC(=O)N(c2ccc(F)cc2)C1` (centres undefined), the percent response was 0%. `COc1cccc2sc(N(CCCN(C)C)C(=O)CCS(=O)(=O)c3ccccc3)nc12` gave a percent response of 6%. `C#CCOCCOCCOCCNc1nc(N2CCN(C(=O)[C@H](CCC(=O)O)n3cc(C(N)CO)nn3)CC2)nc(N2CCN(C(=O)[C@H](CCCCN)n3cc(C(N)CC(C)C)nn3)CC2)n1` (some centres undefined) gave a percent response of 2%. `O=C(CC1NCCNC1=O)Nc1cc(Cl)cc(Cl)c1` (centres undefined) gave a percent response of 2%. Molecule `NS(=O)(=O)c1ccc2nc(NC(=O)C3=COCCO3)sc2c1` has a percent response of -4%. Molecule `Cc1c(CCO)sc[n+]1CC(=O)OC12CC3CC(CC(C3)C1)C2` has a percent response of 0%. With `CCn1c(CNC(=O)c2cc(OC)c(OC)c(OC)c2)cc2cc(C)ccc21` the percent response was -6%. `COc1ccc(-c2nnc(NC(=O)CS(=O)(=O)c3ccc(Cl)cc3)o2)c(OC)c1` showed a percent response of 2%. For `CC(=O)Nc1ccc(-c2nc3ccccc3o2)cc1`, the percent response was 28% (active). In the case of `Cc1cccc(CCNC(=O)Cn2ncc3c([nH]c4ccc(C)cc43)c2=O)c1`, the percent response is reported as -4%. `CC(C)CC(=O)N1CCN(Cc2ccccc2Br)CC1` was tested, and the percent response was 24% (active). With `CN(C)CCCN(C(=O)c1ccc(S(=O)(=O)N2CCCc3ccccc32)cc1)c1nc2ccc(F)cc2s1` the percent response was 65% (active). `Cc1ccc2nc(-c3ccc(NC(=O)c4cccnc4)cc3)oc2c1` showed a percent response of 0%.
